Bioassay records as filed in PubChem BioAssay.
Sampled rows, rich in hits. Any-hit rate of the full collection: about 2.3%.
Shn3 3UTR inh: inhibitors of Schnurri-3 3'UTR reporter in osteoblasts; Clone20 osteoblast Shn3 3'UTR firefly luciferase, 24 h; inhibition, % at 12.5 µM; actives 0.52% (n = 360,000);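 active = mean inhibition of at least 75% with every replicate also reaching 75%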;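 note: 0% = median of neutral control wells and 100% = pilot-screen positive control compound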
TRPM1 prom inh: MITF TRPM1 promoter inhibition in SK-MEL-5 cells | SK-MEL-5 TRPM1 promoter luciferase, 24 h | inhibition, % at 12.5 µM | actives 0.83% (n = 330,000) | AID 488899;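 active = mean inhibition across replicates of 60% or more, whatever share of single replicates reaches that level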
Jurkat NFkB inh: inhibitors of the PMA/ionomycin-induced NF-kB reporter in Jurkat cells; PMA/ionomycin-induced NF-kB luciferase reporter, luminescence; inhibition, % at 4 µM; actives 0.53% (n = 330,000); in the data active = inhibition above about 50%
LMP1 NFkB inh: reduces LMP1-driven NF-kappaB luciferase signal | LMP1-induced NF-kappaB luciferase reporter cells, luminescence | inhibition, % at 12.5 µM | actives 0.69% (n = 350,000); in the data active = inhibition above about 41%;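 note: 0% = neutral control wells and 100% = reference inhibitor control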
697 NFkB inh: lowers PMA/ionomycin-induced NF-kB signal in 697 B cells | 697 B-cell NF-kB luciferase reporter, 16 h | inhibition, % at 4 µM | actives 0.33% (n = 330,000); in the data active = inhibition above about 35%
Gli-Sufu block: blocks Gli-Sufu signaling in a luciferase reporter; Sufu-KO-LIGHT fibroblasts, Gli luciferase reporter luminescence; inhibition, % at 5 µM; actives 0.74% (n = 340,000);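 active = inhibition above about 55%, limit read from the data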;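 note: 0% = DMSO-treated cells and 100% = wells with medium but no cells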
The depositor's hits bear a star; . = not tested or not shown.

SMILES	Shn3 3UTR inh	TRPM1 prom inh	Jurkat NFkB inh	LMP1 NFkB inh	697 NFkB inh	Gli-Sufu block
CN1CCN(S(=O)(=O)c2cccc(C(=O)N3CCN(c4ccccc4)CC3)c2)CC1	8	-1	-4	-5	9	1
CCSc1nnc(NC(=O)CSc2nnc(-c3c[nH]c4ccccc34)n2CC)s1	4	3	-10	85*	-10	6
COc1ccc(S(=O)(=O)N2CCOCC2)cc1NC(=O)COC(=O)CC1CC2CCC1C2 (configuration not stated)	87*	13	-14	-9	-13	4
CN1C/C(=C\c2ccc(N3CCOCC3)cc2)C(=O)/C(=C/c2ccc(N3CCOCC3)cc2)C1	0	32	-8	-154	-29	5
CC1CCN(C(=O)CN(c2ccc(Cl)c(C(F)(F)F)c2)S(C)(=O)=O)CC1	26	-4	0	-5	-4	0
Cn1c(=O)n(C)c2cc(CN3C(=O)OC(C)(C)C3(C)O)ccc21 (configuration not stated)	0	-12	-3	-1	26	2
COC(=O)c1nn(-c2ccc(OC)cc2)c(=O)cc1O	-2	-7	-21	-3	7	-2
O=C(/C=C/Nc1ccccc1Br)c1ccccn1	90*	76*	42	74*	-28	-75
COc1ccc(-n2nc(C#N)c(Cl)cc2=O)cc1	37	100*	21	-8	4	19
O=C(Nc1ccc(Cl)c(Cl)c1)Nc1nnc(CC2=CCCCC2)s1	47	30	-2	71*	-43	44
CCOc1cccc(-c2nnc(SCC(=O)Nc3cc(OC)cc(OC)c3)n2N)c1	1	13	-2	-5	-5	-2
O=C(N/N=C/c1cc(Cl)cc(Cl)c1O)c1ccncc1	42	64*	0	-4	-65	8
O=C(Nc1ccc2c(c1)CCC2)C1CCN(c2c3c(nc4ncnn24)CCC3)CC1	75	27	38	11	21	28
Cc1nc2ccccc2n1CC(=O)NC1CCCCCC1	45	-1	24	7	-25	5
CC1(C)Nc2ccccc2C(=O)N1c1ccc(Br)cc1	-80	-67	-124	-30	-149	-98
O=C(CN1C(=O)NC2(CCCCC2)C1=O)N(Cc1ccco1)Cc1cccs1	-3	-12	0	-6	24	-6
O=C(NNC(=S)Nc1ccc(Cl)c(Cl)c1)c1ccccn1	92*	40	-1	62*	20	-11
C=CC[C@]12CC=CC(=O)[C@@]1(O)O[C@H](c1ccc(OC)c(OC)c1)[C@H]2C	-7	62*	20	-2	-47	1
Cc1c(/C=N/Nc2ccc(C(=O)O)cc2)c2ccccc2n1C	-50	-88	-6	-25	-51	-22
COc1ccc(CNCCC(c2ccc(OC(C)C)cc2)c2ccccc2OC)cc1OC (configuration not stated)	82	66*	12	11	-22	35
Cc1ccc(-n2ccc(=O)c(C(=O)Nc3ccc(S(=O)(=O)N4CCOCC4)cc3)n2)cc1	-9	-7	7	45*	-15	-12
Oc1ccc(-c2csc(Nc3cccc4ccccc34)n2)cc1O	87*	-10	11	-4	11	-1
Cc1ccc(NC(=O)NC2CC(=O)N(c3ccc4c(c3)OCCO4)C2)cc1 (configuration not stated)	-4	3	14	-3	4	-2
CCOC(=O)N1CCN(C(=S)NC(=O)c2ccc(Br)cc2)CC1	4	2	-8	-4	3	2
COc1cc(OC)c2c(-c3cccc(-c4sccc4C(C)=O)c3)cc(=O)oc2c1	13	51	.	-2	-9	67*
Cc1ccc(N2C(N)=NC(N)=NC2(C)C)c(C)c1	0	21	10	0	-1	0
Cc1c(NC(=O)c2cccc(NC(=O)COc3ccccc3)c2)c(=O)n(-c2ccccc2)n1C	-27	3	-1	7	0	1
